ChEMBL document CHEMBL1961873, “Compounds: GSK PKIS; Assays: Nanosyn kinase panel” (2012)

These molecules were tested against Serine/threonine-protein kinase PAK 1 (Homo sapiens) (UniProt Q13153). Conditions: at 1 µM.
Serine/threonine-protein kinase PAK 1 (Homo sapiens), sequence (Q13153 whole entry): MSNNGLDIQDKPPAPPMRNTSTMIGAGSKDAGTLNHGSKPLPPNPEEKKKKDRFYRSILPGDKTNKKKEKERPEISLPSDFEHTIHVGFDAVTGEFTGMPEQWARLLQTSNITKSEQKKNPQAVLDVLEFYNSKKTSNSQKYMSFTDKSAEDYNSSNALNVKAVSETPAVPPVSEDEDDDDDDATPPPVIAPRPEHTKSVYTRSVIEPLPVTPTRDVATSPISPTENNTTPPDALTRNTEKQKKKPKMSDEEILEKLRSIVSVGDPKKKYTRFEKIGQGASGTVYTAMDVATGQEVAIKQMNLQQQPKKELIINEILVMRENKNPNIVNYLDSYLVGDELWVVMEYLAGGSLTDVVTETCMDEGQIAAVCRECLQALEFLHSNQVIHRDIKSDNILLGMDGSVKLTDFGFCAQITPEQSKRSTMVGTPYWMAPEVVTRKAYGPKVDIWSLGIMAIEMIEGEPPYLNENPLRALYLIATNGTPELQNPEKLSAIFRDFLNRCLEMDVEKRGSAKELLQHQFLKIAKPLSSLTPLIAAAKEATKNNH

Point of comparison: `COc1ccc2cc(-c3c(-c4ccncc4)nc(-c4ccc([S+](C)[O-])cc4C)n3C)ccc2c1` (stereo unspecified), inhibition -0.86%. Against it:
- CCS(=O)(=O)c1ccc(OC)c(Nc2ncc(-c3cccc(-c4ccccc4F)c3)o2)c1 — lower, -0.96%
- Fc1ccc(-c2ncn(C3CCNCC3)c2-c2ccnc(Oc3ccc(F)c(F)c3)n2)cc1 — higher, 4.33%
- COc1ccc2cc(-c3c(-c4ccncc4)nc(-c4ccc(S(C)(=O)=O)cc4C)n3C)ccc2c1 — higher, 10%
- O=C1NC(=O)C(c2cccc(Cl)c2)=C1Nc1ccc(Cl)c(C(=O)O)c1 — higher, 6.62%
- CN(C)c1ccc2c(c1)/C(=C/Nc1ccc(S(N)(=O)=O)cc1)C(=O)N2 — higher, 2.53%
- CN(c1ccc(NC(=O)Nc2c(Cl)cccc2Cl)cc1)c1ccnc(Nc2cccc(CS(C)(=O)=O)c2)n1 — higher, 2.17%
- COc1ccc(C2=C(N3CCc4ccccc43)C(=O)NC2=O)cc1 — higher, 7.47%
- NS(=O)(=O)c1ccc(Nc2cc(-c3ccc(O)c(F)c3)n[nH]2)cc1 — higher, -0.83%
- COc1cc2ncn(-c3cc(OCCc4ccccc4)c(C(N)=O)s3)c2cc1OC — higher, 5.32%
- CN1CCN(CCCNc2nc3ccc(Oc4ccc(NC(=O)Nc5cc(C(F)(F)F)ccc5F)cc4)cc3[nH]2)CC1 — higher, 2.58%
- CCc1ccc(Oc2nccc(-c3c(-c4ccc(F)cc4)ncn3C3CCNCC3)n2)cc1 — higher, 10.2%
- CCS(=O)(=O)c1ccc(OC)c(Nc2ncc(-c3ccccc3Cl)o2)c1 — lower, -1.58%
- c1ccc(-c2n[nH]cc2-c2ccnc(-c3ccc(OCCN4CCOCC4)cc3)c2)nc1 — higher, 5.57%
- COc1cc(Nc2ncc3c(C)nc(-c4cccc(Oc5ccccc5)c4)n3n2)cc(OC)c1OC — higher, 3.74%
- CNC(=O)c1cncc(/C=C/c2c(C)cccc2C)c1 — higher, 3.72%
- COc1cc(Nc2ncc3c(C)nc(-c4cccc(C(F)(F)F)c4)n3n2)cc(OC)c1OC — higher, 8.56%
- CCN(CC)Cc1ccc(Nc2nccc(-c3cnn4ncccc34)n2)cc1 — higher, 9.08%

Each molecule was assayed against Serine/threonine-protein kinase PAK 2 (Homo sapiens) (UniProt Q13177). Conditions: at 0.1 µM.
Serine/threonine-protein kinase PAK 2 (Homo sapiens), sequence (Q13177 whole entry): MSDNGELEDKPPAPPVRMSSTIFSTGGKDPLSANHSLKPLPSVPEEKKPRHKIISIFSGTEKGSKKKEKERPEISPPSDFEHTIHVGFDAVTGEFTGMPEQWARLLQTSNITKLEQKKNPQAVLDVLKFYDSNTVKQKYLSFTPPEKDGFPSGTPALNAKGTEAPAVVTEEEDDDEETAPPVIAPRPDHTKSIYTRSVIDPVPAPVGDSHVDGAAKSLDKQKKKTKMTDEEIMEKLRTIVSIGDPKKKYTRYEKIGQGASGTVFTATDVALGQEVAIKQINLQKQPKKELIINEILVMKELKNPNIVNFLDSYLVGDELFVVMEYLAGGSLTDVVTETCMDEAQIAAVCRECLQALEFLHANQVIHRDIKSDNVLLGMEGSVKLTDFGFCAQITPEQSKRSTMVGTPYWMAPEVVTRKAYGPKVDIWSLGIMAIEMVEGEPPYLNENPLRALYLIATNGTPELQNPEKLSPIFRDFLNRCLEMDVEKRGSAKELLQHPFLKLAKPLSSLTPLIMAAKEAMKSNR

Point of comparison: `Cc1ccc(C(=O)NC2CCC2)cc1-c1ccc(C(=O)NCC2CC2)cc1`, inhibition 2.22%. Against it:
- COc1cccc(/C=N/Nc2ncnc3c2cnn3-c2cccc(OC)c2)c1 — lower, 1.74%
- COc1ccc2ncn(-c3cc(O[C@H](C)c4ccccc4Cl)c(C(N)=O)s3)c2c1 — lower, 1.84%
- O=C(Nc1n[nH]c2cc(-c3cc(F)ccc3F)ccc12)C1CC1 — lower, 0.42%
- COc1ccc(-c2ccc3c(NC(=O)C4CC4)n[nH]c3n2)cc1 — lower, -1.11%
- Clc1ccc(CNc2nccc(-c3cnn4ncccc34)n2)cc1 — lower, 0.78%
- CN(C)CCOc1ccc(-c2cc(-c3ccc4c(c3)CCC4=NO)c(-c3ccncc3)o2)cc1 — lower, -1.68%
- COc1cc(N2CCN(C(C)C)CC2)ccc1Nc1nc(Nc2ccc(F)cc2C(=O)NC[C@@H](O)CO)c2cc[nH]c2n1 — lower, 1.33%
- Cc1ccc(C(=O)NC(C)C)cc1-c1ccc(C(=O)NCC2CC2)cc1 — lower, -1.39%
- O=C(Nc1ccc(Oc2ccc3[nH]c(NC(=O)c4ccccc4)nc3c2)cc1)Nc1cc(C(F)(F)F)ccc1F — lower, 2.09%
- O=C1Nc2ccc(I)cc2C1=Cc1cc(Br)c(O)c(Br)c1 — lower, 1.87%
- COc1cc(C)c(N(C)C(=O)CN(C)C)cc1Nc1nc(Nc2cccc(F)c2C(N)=O)c2cc[nH]c2n1 — lower, 1.63%
- NS(=O)(=O)c1ccc(N/N=C2\C(=O)Nc3ccc(-c4cnco4)cc32)cc1 — lower, 0.33%
- CS(=O)(=O)CCNCc1ccc(-c2ccc3ncnc(Nc4ccc(OCc5ccccc5)c(Br)c4)c3c2)o1 — lower, 0.93%
- COc1cccc(-n2cnc3c(N/N=C/c4ccncc4)ncnc32)c1 — lower, -1.03%
- Cc1ccc(NC(=O)c2ccoc2)cc1-c1ccc(C(=O)NCC2CC2)cc1 — lower, 0.23%
- COc1ccc2cc(-c3c(-c4ccncc4)nc(-c4ccc([S+](C)[O-])cc4C)n3C)ccc2c1 (stereo unspecified) — lower, -1.29%
- CCS(=O)(=O)c1ccc(OC)c(Nc2ncc(-c3cccc(-c4ccccc4F)c3)o2)c1 — lower, -1%
- Fc1ccc(-c2ncn(C3CCNCC3)c2-c2ccnc(Oc3ccc(F)c(F)c3)n2)cc1 — lower, 0.93%
- COc1ccc2cc(-c3c(-c4ccncc4)nc(-c4ccc(S(C)(=O)=O)cc4C)n3C)ccc2c1 — lower, 2.04%
- O=C1NC(=O)C(c2cccc(Cl)c2)=C1Nc1ccc(Cl)c(C(=O)O)c1 — lower, 2.04%
- CN(C)c1ccc2c(c1)/C(=C/Nc1ccc(S(N)(=O)=O)cc1)C(=O)N2 — lower, -0.61%
- CN(c1ccc(NC(=O)Nc2c(Cl)cccc2Cl)cc1)c1ccnc(Nc2cccc(CS(C)(=O)=O)c2)n1 — lower, 1.79%
